# Experimental data as given in PubChem BioAssay (NCATS).
# Records with an inconclusive call do not appear. The source made the active and inactive calls. Unless noted, calls come from the whole dose curve; as a rule, active = well fitted cell-killing curve with a large enough effect; inconclusive = small, poorly fitted or top-dose-only effect, or effect the other way; inactive = no such curve, though single readings can be large or run the other way.
# Columns and labels:
# [1] = Quantitative High-Throughput drug screen in 47 multiple myeloma cell lines against the NCATS MIPE library collection: RPMI8226_ATCC cell viability assay (AID 1919871); note: nearly all actives have a fitted effect of over 30% in size; note: potency is the fitted concentration of half-maximal effect
# How it was run: (§1)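 Viability after 48 h drug exposure was measured as ATP-dependent luminescence. Cells, 500 per well, sat at 37 °C under 5% CO2; DMSO wells set 100%, media-only wells 0%.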
# [2] = Quantitative High-Throughput drug screen in 47 multiple myeloma cell lines against the NCATS MIPE library collection: OPM2_DSMZ cell viability assay (AID 1919872); note: nearly all actives have a fitted effect of over 30% in size; note: potency is the fitted concentration of half-maximal effect
# How it was run: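 Myeloma cells (500 per well) were exposed to MIPE 4.0 compounds by pin transfer and incubated 48 hours at 37C, 5% CO2. Viability was read as ATP by CellTiter-Glo luminescence, normalised to DMSO (100%) and media-only (0%) wells.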
# [3] = Quantitative High-Throughput drug screen in 47 multiple myeloma cell lines against the NCATS MIPE library collection: KMS28BM_JCRB cell viability assay (AID 1919874); note: nearly all actives have a fitted effect of over 35% in size; note: potency is the fitted concentration of half-maximal effect
# How it was run: as §1
# [4] = qHTS for identification of novel therapeutic agents for treatment of microphthalmiaassociated transcription factor (MiT) renal cell carcinoma (RCC) (AID 1963991; calls by dose curve; note: potency is the fitted concentration of half-maximal effect); conditions: CellTiter-Glo, 48 h; for z-score: stronger effect = lower value
# How it was run: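 Curves over 11 concentrations were fitted to CellTiter-Glo luminescence, scaled between empty wells (0%) and DMSO (100%) viability. Cells were UOK109, UOK124 and UOK145 TFE3-fusion RCC lines at 500/well, exposed 48 hours at 37 C.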
# [5] = Quantitative High-Throughput drug screen in 47 multiple myeloma cell lines against the NCATS MIPE library collection: KMS11_JCRBsus cell viability assay (AID 1919873); note: nearly all actives have a fitted effect of over 50% in size; note: potency is the fitted concentration of half-maximal effect
# How it was run: as §1
# [6] = qHTS drug screen for cell cycle checkpoint inhibitors in PARPi-resistant BRCA-mutant ovarian cancer cell lines. (AID 1963452; calls by dose curve); conditions: PEO1/OlaR viability, CellTiter-Glo luminescence, 96 h, stronger effect = lower value
# How it was run: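 PEO1, PEO4 and PEO1/OlaR ovarian cancer cells, 600 per well, exposed 96 h at 37C to a dilution series. Viability read by CellTiter-Glo luminescence, normalized to DMSO and empty wells; activity summarized as Z-AUC.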
# [7] = TFE3-RCC UOK109 viability, measured here: UOK109 Z-AUC
# [8] = TFE3-RCC viability, measured here: UOK124 Z-AUC
# [9] = TFE3-RCC viability, measured here: UOK145 Z-AUC
# [10] = measured here: PEO1 parental Z-AUC
Structure (SMILES),Potency [1],Potency [2],Potency [3],"z-score [4, 7]","z-score [4, 8]","z-score [4, 9]",Potency [5],Potency ([4]; TFE3-RCC UOK109 viability),Z-AUC [6],"Z-AUC [6, 10]",Z-AUC ([6]; measured here: PEO4 Z-AUC)
CC(=CCCC1=CCC(C2=CC(=O)OC2O)OC1O)CCC1=C(C)CCCC1(C)C (stereo not given),0.0118 µM (active),inactive,2.64 µM (active),0.667,0.534,-0.0671,–,–,–,–,–
NC1CC1c1ccccc1 (stereo not given),inactive,inactive,inactive,0.891,0.509,0.821,inactive,–,–,–,–
CC(C)(O)C=CC(=O)[C@](C)(O)[C@H]1[C@H](O)C[C@]2(C)[C@@H]3CC=C4[C@@H](C=C(O)C(=O)C4(C)C)[C@]3(C)C(=O)C[C@@]12C,0.0526 µM (active),0.132 µM (active),0.166 µM (active),-3.73,-2.29,-2.28,0.118 µM (active),83.3 nM (active),–,–,–
Oc1ccc2c3c1O[C@H]1c4[nH]c5c(c4C[C@@]4(O)[C@@H](C2)N(CC2CC2)CC[C@]314)C[C@@]1(O)[C@H]2Cc3ccc(O)c4c3[C@@]1(CCN2CC1CC1)[C@H]5O4,inactive,inactive,inactive,0.682,0.462,0.385,inactive,–,–,–,–
COc1ccc(C(=O)c2c(C)n(CCN3CCOCC3)c3cc(I)ccc23)cc1,18.7 µM (active),26.4 µM (active),–,–,–,–,23.5 µM (active),–,-0.298 (inactive),-0.515,-0.461
COc1cc2cc(c1Cl)N(C)C(=O)C[C@H](OC(=O)C(C)C)[C@]1(C)O[C@H]1[C@H](C)[C@@H]1C[C@@](O)(NC(=O)O1)[C@H](OC)C=CC=C(C)C2,inactive,inactive,inactive,-2.37,-3.1,-1.62,inactive,–,–,–,–
C=C1C[C@H]2[C@H]3CCC(=O)[C@@]3(C)CC[C@@H]2[C@@]2(C)C=CC(=O)C=C12,18.7 µM (active),inactive,inactive,–,–,–,–,–,–,–,–
CCCN1CCO[C@@H]2c3cc(O)ccc3OC[C@@H]21,inactive,inactive,–,0.649,0.425,0.561,inactive,–,–,–,–
Cc1ccccc1-n1c(Cn2ncc3c(N)ncnc32)nc2cccc(C)c2c1=O,8.33 µM (active),8.33 µM (active),–,-1.3,-1.03,-1.02,1.05 µM (active),52.6 nM (active),-0.794 (inactive),-0.62,-0.742
